# Where “and” joins values, the source holds several entries; their conditions need not be identical. Equal values may be shown once. Calls of active or inactive are those of the source. Unless noted, no rule for the calls is given here.
# Legend:
# [1] = liver-stage malaria parasite growth inhibition, primary screen, cell-based, HepG2, luciferase luminescence, HepG2 viability (AID 624349; in the data active = parasite load remaining mostly below about 12%, no sharp cut-off; inactive = mostly above about 10%;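 also: 100% = mean of DMSO negative control wells on the same plate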); conditions: P. berghei liver stage in HepG2, luciferase luminescence, concentration not given here; parasite load remaining: stronger effect = lower value; viability: measured here: HepG2 viability without parasites
# [2] = kinase inhibitors against Plasmodium liver-stage infection, cell-based, known kinase inhibitor set, luminescence, hepatoma host viability (AID 624392); conditions: Plasmodium liver stage in hepatoma cells, luciferase luminescence, concentration not given here; liver cell % of control: measured here: host liver cell viability; parasite % of control: stronger effect = lower value;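 also: infected cells incubated roughly two days before readout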
# [3] = Cy5 fluorescence interference with SSB-bound oligo, artefact control for HCV NS3 helicase inhibitor project, biochemical, NIH Clinical Collection, E. coli SSB (AID 743268)
# [4] = test system: Hepatitis C virus NS3 helicase; test: HCV NS3 helicase inhibitors, primary screen, biochemical, fluorescence polarization, NIH Clinical Collection (AID 743270); conditions: NS3 helicase binding to Cy5-dT15 DNA, stronger effect = higher value, concentration not given here
# [5] = molecular target: Single-stranded DNA-binding protein (Escherichia coli (strain K12)) (UniProt P0AGE0); test: E. coli SSB displacement from DNA, counter-screen for HCV NS3 helicase inhibitor project, biochemical, fluorescence polarization, NIH Clinical Collection (AID 743271; in the data active = inhibition above about 28%); conditions: stronger effect = higher value, concentration not given here
# [6] = fluorescence interference in NS3h assay format, artefact control for HCV NS3 helicase inhibitor project, biochemical, NIH Clinical Collection (AID 743272); conditions: fluorescence interference counterscreen, stronger effect = lower value;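 also: HCV NS3 helicase with a Cy5 labelled single stranded DNA probe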
smiles,measurement,setting,value
COc1ccc(S(=O)(=O)Nc2ccccc2CN(C)C/C=C/c2ccc(Cl)cc2)cc1,parasite load remaining,[1],36.4% (inactive)
same,viability,[1],93.6%
COc1cc2nccc(Oc3ccc(NC(=S)NC(=O)c4ccccc4C)cc3)c2cc1OC,parasite load remaining,[1],22.3% (inactive)
same,viability,[1],80.3%
CSc1nc(-c2ccnc(NC(C)c3ccccc3)c2)c(-c2ccc(F)cc2)[nH]1 (stereo unspecified),parasite load remaining,[1],53.6% (inactive)
same,viability,[1],77.8%
COc1cc2ncnc(Nc3ccc(NC(=O)c4ccccc4)cc3)c2cc1OC,parasite load remaining,[1],41.1% (inactive)
same,viability,[1],100%
COc1cc(Nc2ncc3ccn(-c4cccc(CCC#N)c4)c3n2)cc(OC)c1OC,parasite load remaining,[1],50.6% (inactive)
same,viability,[1],164%
OCC(O)CCO/N=C1/C(c2c(O)[nH]c3ccccc23)=Nc2ccccc21 (stereo unspecified),parasite load remaining,[1],25.4% (inactive)
same,viability,[1],80.9%
Nc1nc(O)c(C2=C3C(=Nc4ccccc43)C(=O)NCC2)[nH]1,parasite load remaining,[1],45.8% (inactive)
same,viability,[1],99.9%
Cn1sc(=O)n(Cc2ccccc2)c1=O,parasite load remaining,[1],33% (inactive)
same,viability,[1],94.4%
COc1cc(NC(=O)c2csc(-c3ccncc3)n2)cc(C(=O)Nc2cccc(C(F)(F)F)c2)c1,liver cell % of control,[2],95.7%
same,parasite % of control,[2],124% (inactive)
CC(=O)c1ccc(N2CCOCC2)cc1O,parasite load remaining,[1],38.3% (inactive)
same,viability,[1],110%
O=C(c1ccccc1)c1ccc(N2CCOCC2)cc1O,parasite load remaining,[1],40.6% (inactive)
same,viability,[1],74.9%
O=C1NCCc2[nH]c(-c3ccnc(-c4cnc5ccccc5c4)c3)cc21,parasite load remaining,[1],35.3% (inactive)
same,viability,[1],77.1%
COc1cc(NC(=O)N2CCNC2=O)cc(C(=O)Nc2cccc(C(F)(F)F)c2)c1,liver cell % of control,[2],104%
same,parasite % of control,[2],223% (inactive)
Cc1ccc([N+](=O)[O-])cc1S(=O)(=O)N(C)N=Cc1c[nH]c2ccc(Br)c[n+]12,liver cell % of control,[2],93%
same,parasite % of control,[2],3.49% (active)
O=C(O)c1ccc2c3c1cccc3c(=O)n1c3ccccc3nc21,parasite load remaining,[1],44% (inactive)
same,viability,[1],75.2%
Cn1cc(/C=C2\C(=O)Nc3ccc(S(N)(=O)=O)cc32)c2ccccc21,parasite load remaining,[1],59.7% (inactive)
same,viability,[1],106%
O=C1Cc2c([nH]c3ccc([N+](=O)[O-])cc23)-c2ccccc2N1,parasite load remaining,[1],65.2% (inactive)
same,viability,[1],128%
same,liver cell % of control,[2],82.9%
same,parasite % of control,[2],65.2% (inactive)
C=CC(=O)Nc1cccc(Nc2ccnc(Nc3ccc(N4CCN(C)CC4)cc3)n2)c1,liver cell % of control,[2],92.9%
same,parasite % of control,[2],184% (inactive)
Cc1nc2cc3nc(-c4cccs4)cnc3cc2n1C,parasite load remaining,[1],6.62% (active)
same,viability,[1],168%
CC(C)C(CO)Nc1nc(Nc2cc(C(=O)O)cc(C(=O)O)c2)c2ncn(C(C)C)c2n1 (stereo unspecified),liver cell % of control,[2],107%
same,parasite % of control,[2],38% (inactive)
C=CC(=O)Nc1ccc(N(C)c2ccnc(Nc3ccc(N4CCN(C)CC4)cc3)n2)cc1,liver cell % of control,[2],107%
same,parasite % of control,[2],27.8% (inactive)
NCCNc1ncc(C(N)=O)c(Nc2cccc(C(F)(F)F)c2)n1,parasite load remaining,[1],37.1% (inactive)
same,viability,[1],76.9%
C=CC(=O)Nc1cccc(Oc2ncnc3[nH]cc(-c4cnc5ccccc5c4)c23)c1,liver cell % of control,[2],100%
same,parasite % of control,[2],112% (inactive)
N#Cc1cnc2cnc(NCc3cccnc3)cc2c1Nc1ccc(F)c(Cl)c1,parasite load remaining,[1],47.9% (inactive)
same,viability,[1],84.2%
CCOc1cc2ncnc(Nc3cccc(Br)c3)c2cc1OCC,parasite load remaining,[1],50.2% (inactive)
same,viability,[1],132%
O=C(Nc1cccc(-c2csc(Nc3ccc(Cl)cc3)n2)c1)c1cccc(C(F)(F)F)c1,liver cell % of control,[2],97.6%
same,parasite % of control,[2],115% (inactive)
CC(C)n1cnc2c(NCc3ccccc3)nc(NCCCO)nc21,parasite load remaining,[1],34.6% (inactive)
same,viability,[1],118%
CCN1CCN(Cc2ccc(NC(=O)c3ccc(C)c(NC(=O)CC4NC(=O)C(Cc5ccccc5)NC4=O)c3)cc2C(F)(F)F)CC1 (stereo unspecified),liver cell % of control,[2],105%
same,parasite % of control,[2],114% (inactive)
O=C(Nc1ccc(-c2csc(Nc3cccc(C(F)(F)F)c3)n2)cc1)c1ccccc1,liver cell % of control,[2],106%
same,parasite % of control,[2],69.1% (inactive)
CN(c1ccccc1CNc1nc(Nc2ccc3c(c2)CC(=O)N3)ncc1C(F)(F)F)S(C)(=O)=O,liver cell % of control,[2],53.6% and 51.8% and 95%
same,parasite % of control,[2],7.61% (inactive) and 53% (inactive) and 167% (inactive)
CCN1CCN(Cc2ccc(NC(=O)c3cc(NC(=O)c4cnnc5ccccc45)cc(OC)c3)cc2C(F)(F)F)CC1,liver cell % of control,[2],94.5%
same,parasite % of control,[2],85.8% (inactive)
CC[C@H](CO)Nc1nc(NCc2ccccc2O)c2ncn(C(C)C)c2n1,parasite load remaining,[1],34.4% (inactive)
same,viability,[1],146%
COc1cc(C(=O)N2CCC(N3CCCCC3)CC2)ccc1Nc1nnc(Cl)c(Nc2ccccc2S(C)(=O)=O)n1,liver cell % of control,[2],97.3%
same,parasite % of control,[2],118% (inactive)
CCN(CC)C(=O)c1ccc(Nc2nc(OCC3CCCCC3)c3[nH]cnc3n2)cc1,parasite load remaining,[1],41.1% (inactive)
same,viability,[1],89.4%
CCN1CCN(Cc2ccc(NC(=O)c3ccc(C)c(NC(=O)c4nccnc4N)c3)cc2C(F)(F)F)CC1,liver cell % of control,[2],93.8%
same,parasite % of control,[2],155% (inactive)
CC(C)n1cnc2c(Nc3ccc(F)c(Cl)c3)nc(NCCO)nc21,liver cell % of control,[2],96.9%
same,parasite % of control,[2],107% (inactive)
COc1cc2ncn(-c3cc(OCc4ccc(S(C)(=O)=O)cc4)c(C(N)=O)s3)c2cc1OC,parasite load remaining,[1],30% (inactive)
same,viability,[1],67.4%
O=C1C(Cl)=C(N2C(=O)CCC2=O)C(=O)c2ccccc21,parasite load remaining,[1],34.2% (inactive)
same,viability,[1],76.3%
CC[C@H]1OC(=O)[C@H](C)C(=O)[C@H](C)[C@@H](O[C@@H]2O[C@H](C)C[C@H](N(C)C)[C@H]2O)[C@](C)(OC)C[C@@H](C)C(=O)[C@H](C)[C@@H]2N(CCCCn3cnc(-c4cccnc4)c3)C(=O)O[C@@]21C,parasite load remaining,[1],32.3% (inactive)
same,viability,[1],63.9%
same,fluorescence ratio,[3],0.97 (inactive)
same,inhibition,[4],-9.83% (inactive)
same,inhibition,[5],1.18% (inactive)
same,fluorescence ratio,[6],0.92 (inactive)
Nc1cc(Nc2ccc(S(N)(=O)=O)cc2)ncn1,parasite load remaining,[1],48.4% (inactive)
same,viability,[1],133%
same,liver cell % of control,[2],97.7%
same,parasite % of control,[2],145% (inactive)
Cc1nc(Nc2cnc(C=Cc3cc(C(=O)Nc4cccc(C(F)(F)F)c4)ccc3C)cn2)cc(N2CCNCC2)n1,liver cell % of control,[2],92.4%
same,parasite % of control,[2],144% (inactive)
CCC(C)Oc1cc(-c2ccnc(Nc3cccc(Cl)c3)n2)ccn1 (stereo unspecified),liver cell % of control,[2],58.3%
same,parasite % of control,[2],150% (inactive)
NC(=O)Nc1sc(-c2ccccc2)cc1C(N)=O,parasite load remaining,[1],55.2% (inactive)
same,viability,[1],90.8%
same,liver cell % of control,[2],111%
same,parasite % of control,[2],316% (inactive)
O=Nc1c(-c2c(O)[nH]c3ccc(I)cc23)[nH]c2ccccc12,parasite load remaining,[1],33.7% (inactive)
same,viability,[1],156%
CC#CC(=O)Nc1cc2c(Nc3ccc(F)c(Cl)c3)ncnc2cn1,parasite load remaining,[1],50.6% (inactive)
same,viability,[1],159%
C=CC(=O)Nc1cccc(Oc2cc(Cl)nc3[nH]ccc23)c1,liver cell % of control,[2],101%
same,parasite % of control,[2],63.5% (inactive)
Cc1cn(-c2cc(NC(=O)c3ccc(C)c(NC(=O)c4cccc(-c5cn[nH]c(=O)c5)c4)c3)cc(C(F)(F)F)c2)cn1,liver cell % of control,[2],97.4%
same,parasite % of control,[2],93.8% (inactive)
COc1ccc(CNc2nc(NCc3ccc(OC)cc3)c3ncn(C(C)C)c3n2)cc1,liver cell % of control,[2],107%
same,parasite % of control,[2],168% (inactive)
COc1cc(NC(=O)c2cncc(-c3ccc(C#N)cc3)c2)cc(C(=O)Nc2cccc(C(F)(F)F)c2)c1,liver cell % of control,[2],98.8%
same,parasite % of control,[2],101% (inactive)
CCN1CCN(Cc2ccc(NC(=O)c3cc(NC(=O)c4cnn(-c5ccccc5)c4N)cc(OC)c3)cc2C(F)(F)F)CC1,liver cell % of control,[2],109%
same,parasite % of control,[2],130% (inactive)
CC(C)n1cnc2c(Nc3ccc(C(=O)O)cc3)nc(Cl)nc21,liver cell % of control,[2],88.9%
same,parasite % of control,[2],123% (inactive)
O=C1NC(=O)C(=Cc2ccc(-c3ccc(S(=O)(=O)N4CCNCC4)cc3)o2)C(=O)N1,liver cell % of control,[2],94.8%
same,parasite % of control,[2],303% (inactive)
NC1=NC(=O)C(=Cc2cccc(-c3ccc(S(N)(=O)=O)cc3)c2)S1,liver cell % of control,[2],98%
same,parasite % of control,[2],377% (inactive)
O=C(Nc1cccc(-c2csc(Nc3cccc(C(F)(F)F)c3)n2)c1)c1ccccc1,liver cell % of control,[2],97.7%
same,parasite % of control,[2],68.7% (inactive)
CC(C)CC(CO)Nc1nc(Nc2cccc(Cl)c2)c2ncn(C(C)C)c2n1 (stereo unspecified),liver cell % of control,[2],102%
same,parasite % of control,[2],148% (inactive)
Cn1c(C2=C(c3c4n(c5ccccc35)CCC(CN)C4)C(=O)NC2=O)cc2ccccc21 (stereo unspecified),liver cell % of control,[2],41.8% and 77.6% and 88.8%
same,parasite % of control,[2],3.36% (inactive) and 70.7% (inactive) and 90.3% (inactive)
CCN1CCN(Cc2ccc(NC(=O)c3ccc(C)c(NC(=O)c4cc(-c5ccc(Br)cc5)n[nH]4)c3)cc2C(F)(F)F)CC1,liver cell % of control,[2],90.4%
same,parasite % of control,[2],208% (inactive)
C=CC(=O)Nc1cccc(Oc2ccnc3[nH]ccc23)c1,liver cell % of control,[2],102%
same,parasite % of control,[2],56.9% (inactive)

# Source: PubChem BioAssay
